In the supplement of paper PMC13380429 one finds morphology score and SARS-CoV-2 infection rate data, which are given here for 30 compounds.

For assay [1], the system named is Vero E6 infected with SARS-CoV-2. In words: morphology score (similarity to uninfected cells); higher = more like uninfected cells. The following applies: 24 h.
The test system is the same in assay [2]. In words: SARS-CoV-2 infection rate relative to infected DMSO; higher = more infection, active = 60 or less. The following applies: 24 h.

With `CSc1nc(NC2CCCC2)c([N+](=O)[O-])c(NC2CCCC2)n1` (10 µM), in assay [1], the morphology score is 0.349. Moreover, the SARS-CoV-2 infection rate in assay [2] is 88% (inactive).

With `O=C(NCCCCCCNC(=O)ON=C1CCCCC1)ON=C1CCCCC1` (10 µM), in assay [1], the morphology score is 0.11. In addition, in assay [2], the SARS-CoV-2 infection rate was 104% (inactive).

As to `CC(C)NCC(O)c1ccc([N+](=O)[O-])cc1` (stereo not given) [nifenalol] (10 µM), in assay [1], the morphology score was -0.141. For the same compound, the SARS-CoV-2 infection rate in assay [2] was 118% (inactive).

In the case of `Cc1nnc(NS(=O)(=O)c2ccc(N)cc2)s1` [sulfamethizole] (10 µM), the morphology score in assay [1] came out at 0.0585. Moreover, the SARS-CoV-2 infection rate in assay [2] was 108% (inactive).

For the compound `CC(C)N(CCCCOCC(=O)NS(C)(=O)=O)c1cnc(-c2ccccc2)c(-c2ccccc2)n1` [selexipag] (10 µM), in assay [1], the morphology score was -0.0772. The SARS-CoV-2 infection rate in assay [2] was 116% (inactive).

`O.O.O.O.O=C([O-])CC(O)(CC(=O)[O-])C(=O)[O-].[Li+].[Li+].[Li+]` [lithium-citrate] (10 µM) returned a morphology score in assay [1] of 0.239. Further, the SARS-CoV-2 infection rate in assay [2] was 89% (inactive).

`CC(C(=O)O)c1ccc2c(c1)Cc1ccccc1-2` (stereo not given) [cicloprofen] (10 µM): the morphology score in assay [1] is -0.0564. Besides, in assay [2], the SARS-CoV-2 infection rate is 100% (inactive).

Compound `CC(C)(C)c1ccc(C(=O)CCCN2CCC(OC(c3ccccc3)c3ccccc3)CC2)cc1` [ebastine] (10 µM) displayed a morphology score in assay [1] of 0.606. In addition, in assay [2], the SARS-CoV-2 infection rate is 50% (active).

With `COc1ccc(Oc2c(Cl)cnn(C3c4ccccc4-c4ccccc43)c2=O)cc1` (10 µM), in assay [1], the morphology score was 0.0752. Moreover, the SARS-CoV-2 infection rate in assay [2] was 102% (inactive).

In turn, `Cc1cc(C)c(Nc2ccnc(Nc3ccc(C#N)cc3)n2)c(C)c1` [dapivirine] (0.833333 µM) registered a morphology score in assay [1] of 0.07. Besides, in assay [2], the SARS-CoV-2 infection rate is 114% (inactive).

For `C[C@@H]1O[C@@H](OC[C@H]2O[C@@H](Oc3c(-c4ccc(O)c(O)c4)oc4cc(O)cc(O)c4c3=O)[C@H](O)[C@@H](O)[C@@H]2O)[C@H](O)[C@H](O)[C@H]1O` [rutin] (10 µM), the morphology score in assay [1] is -0.197. Also, the SARS-CoV-2 infection rate in assay [2] was 112% (inactive).

Regarding `C[C@]12CCC(=O)C[C@@H]1CC[C@@H]1[C@@H]2CC[C@]2(C)[C@@H](O)CC[C@@H]12` [Dihydrotestosterone] (10 µM), the morphology score in assay [1] was -0.034. Also, in assay [2], the SARS-CoV-2 infection rate was 110% (inactive).

`CC(=O)Nc1cccc2c1c(Sc1ccc(Cl)cc1)c(C)n2CC(=O)O` (10 µM) gave a morphology score in assay [1] of 0.187. Also, the SARS-CoV-2 infection rate in assay [2] was 97% (inactive).

`O=C(/C=C/C=C/c1ccc2c(c1)OCO2)N1CCCCC1` [piperine] (10 µM): the morphology score in assay [1] came to 0.0346. Further, the SARS-CoV-2 infection rate in assay [2] was 97.5% (inactive).

For the compound `COc1cc(C(=O)N2CCOCC2)cc(OC)c1OC` [trimetozine] (10 µM), in assay [1], the morphology score is -0.0638. Besides, in assay [2], the SARS-CoV-2 infection rate was 113% (inactive).

In assay [1], `O=C(Nc1cc(Cl)cc(Cl)c1O)c1c(O)c(Cl)cc(Cl)c1Cl` [oxyclozanide] (10 µM) returned a morphology score of 0.0306. In addition, the SARS-CoV-2 infection rate in assay [2] was 113% (inactive).

For `C[C@]12CC[C@@H]3c4ccc(O)cc4CC[C@H]3[C@@H]1CC[C@@H]2OC(=O)CCC1CCCC1` [estradiol-cypionate] (10 µM), in assay [1], the morphology score is -0.002. Besides, in assay [2], the SARS-CoV-2 infection rate is 99% (inactive).

Consider `Cc1cccc(C)c1NC(=O)CN1CCN(CCCC(c2ccc(F)cc2)c2ccc(F)cc2)CC1` [lidoflazine] (10 µM), for which the morphology score in assay [1] was found to be 0.34. Also, the SARS-CoV-2 infection rate in assay [2] was 76.5% (inactive).

The compound `Cn1c(=O)c2c(ncn2CC(=O)Nc2ccc(-c3ccccc3)nn2)n(C)c1=O` (10 µM) showed a morphology score in assay [1] of 0.382. Moreover, the SARS-CoV-2 infection rate in assay [2] was 80.5% (inactive).

In assay [1], `Cn1c(COP(=O)(NCCBr)NCCBr)cnc1[N+](=O)[O-]` (10 µM) gave a morphology score of 0.0413. In assay [2], the SARS-CoV-2 infection rate was 106% (inactive).

On to `NC(=O)c1ncn([C@@H]2O[C@H](CO)[C@@H](O)[C@H]2O)c1N` [acadesine] (10 µM), for which the morphology score in assay [1] is 0.00261. Moreover, the SARS-CoV-2 infection rate in assay [2] is 98.5% (inactive).

In turn, `CC#CC(=O)N1CC[C@@H](n2c(=O)n(-c3ccc(Oc4ccccc4)cc3)c3c(N)ncnc32)C1` (0.833333 µM) returned a morphology score in assay [1] of -0.0591. The SARS-CoV-2 infection rate in assay [2] is 90% (inactive).

As to `CCOC(=O)c1cnc2c(cnn2CC)c1NN=C(C)C` [etazolate] (10 µM), in assay [1], the morphology score turned out to be 0.254. Further, the SARS-CoV-2 infection rate in assay [2] is 100% (inactive).

In assay [1], `CC(=O)NCC(=O)N[C@H](CCC(=O)O)C(=O)O` [N-acetylglycyl-D-glutamic-acid] (10 µM) yielded a morphology score of 0.127. Moreover, in assay [2], the SARS-CoV-2 infection rate is 98% (inactive).

`O/N=C/c1ccc(-c2ccc(O)c(F)c2)c(Cl)c1O` (10 µM) showed a morphology score in assay [1] of 0.342. For the same compound, in assay [2], the SARS-CoV-2 infection rate is 76.5% (inactive).

In the case of `CN1C(C(=O)Nc2ccccn2)=C(O)c2sc(Cl)cc2S1(=O)=O` [lornoxicam] (10 µM), in assay [1], the morphology score stood at 0.00915. Also, the SARS-CoV-2 infection rate in assay [2] is 97% (inactive).

`CN[C@@H](C)[C@H](O)c1ccccc1` [ephedrine] (10 µM) gave a morphology score in assay [1] of -0.038. Also, the SARS-CoV-2 infection rate in assay [2] was 106% (inactive).

In assay [1], `CCCCCCCCCCC[C@@H](C[C@@H]1OC(=O)[C@H]1CCCCCC)OC(=O)[C@H](CC(C)C)NC=O` [orlistat] (10 µM) displayed a morphology score of 0.226. Also, the SARS-CoV-2 infection rate in assay [2] is 100% (inactive).

As for `NC(=O)[C@@H](CCC(F)(F)F)N(Cc1ccc(-c2ncon2)cc1F)S(=O)(=O)c1ccc(Cl)cc1` [avagacestat] (10 µM), the morphology score in assay [1] worked out at 0.0806. The SARS-CoV-2 infection rate in assay [2] was 108% (inactive).

In turn, `C[C@]1(COc2ccc(N3CCC(Oc4ccc(OC(F)(F)F)cc4)CC3)cc2)Cn2cc([N+](=O)[O-])nc2O1` [delamanid] (10 µM) came in with a morphology score in assay [1] of -0.0971. In addition, the SARS-CoV-2 infection rate in assay [2] is 110% (inactive).
